{"source": "paper PMC7862700", "about": "“An all-to-all approach to the identification of sequence-specific readers for epigenetic DNA modifications on cytosine”", "assay_in_all_cases": "DAPPL (digital affinity profiling via proximity ligation, sequencing); 10 mM Tris-HCl pH 7.5, 50 mM NaCl, 1 mM DTT, 4% glycerol, room temperature, 30 min; GST-TFs on glutathione beads, 16-mer random dsDNA library, 0.1% formaldehyde crosslink after washing; high values mean tight binding", "conditions_in_all_cases": "protein: recombinant; tags: N-terminal GST; dsDNA, one strand shown", "key": {"[1]": {"target": "T1, FLI1 (Homo sapiens, UniProt Q01543 1-452)", "T1 sequence": "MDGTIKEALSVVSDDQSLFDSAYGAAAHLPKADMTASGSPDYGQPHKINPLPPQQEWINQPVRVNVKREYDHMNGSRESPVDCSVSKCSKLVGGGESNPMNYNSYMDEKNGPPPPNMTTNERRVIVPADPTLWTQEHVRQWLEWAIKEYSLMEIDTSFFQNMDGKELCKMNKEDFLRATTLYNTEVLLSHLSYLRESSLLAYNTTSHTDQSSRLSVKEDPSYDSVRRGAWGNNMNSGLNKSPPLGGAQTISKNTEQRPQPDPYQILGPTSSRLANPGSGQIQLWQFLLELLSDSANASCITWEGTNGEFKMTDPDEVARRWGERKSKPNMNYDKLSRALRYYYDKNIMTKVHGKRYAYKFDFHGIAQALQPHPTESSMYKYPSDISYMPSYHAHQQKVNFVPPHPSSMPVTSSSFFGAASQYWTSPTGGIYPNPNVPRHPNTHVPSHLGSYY", "summary_of_the_method": "(§1)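 Sequencing on an Illumina NextSeq500 followed washing, crosslinking with 0.1% formaldehyde, proximity ligation (BsaI/T4 ligase, 1 h, 37 °C) and PCR amplification of pools that had been incubated for 30 min at room temperature with 200 nmole of a random double-stranded 16-mer DNA library in Tris/NaCl/DTT/glycerol buffer. Each pool held DNA-barcoded human transcription factors, expressed in yeast as GST fusions and captured on glutathione beads, plus a tag-only sample. Binding signal is a hexamer's read frequency for a factor divided by its frequency in the tag-only sample.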"}, "[2]": {"target": "T2, ELK1 (Homo sapiens, UniProt P19419 1-428)", "T2 sequence": "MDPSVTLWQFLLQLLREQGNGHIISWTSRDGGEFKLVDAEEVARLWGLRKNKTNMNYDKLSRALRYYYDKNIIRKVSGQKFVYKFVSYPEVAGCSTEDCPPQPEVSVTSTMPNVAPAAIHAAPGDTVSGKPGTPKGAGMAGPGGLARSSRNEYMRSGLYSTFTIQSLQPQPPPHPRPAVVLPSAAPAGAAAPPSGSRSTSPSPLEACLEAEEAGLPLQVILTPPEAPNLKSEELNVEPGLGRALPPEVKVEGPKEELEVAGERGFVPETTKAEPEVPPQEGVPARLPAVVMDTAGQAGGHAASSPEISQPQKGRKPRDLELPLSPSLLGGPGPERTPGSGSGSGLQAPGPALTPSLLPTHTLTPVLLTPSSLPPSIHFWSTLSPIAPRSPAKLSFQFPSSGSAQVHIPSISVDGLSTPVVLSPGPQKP", "summary_of_the_method": "as §1"}, "[3]": {"target": "T3, GABPA (Homo sapiens, UniProt Q06546 1-454)", "T3 sequence": "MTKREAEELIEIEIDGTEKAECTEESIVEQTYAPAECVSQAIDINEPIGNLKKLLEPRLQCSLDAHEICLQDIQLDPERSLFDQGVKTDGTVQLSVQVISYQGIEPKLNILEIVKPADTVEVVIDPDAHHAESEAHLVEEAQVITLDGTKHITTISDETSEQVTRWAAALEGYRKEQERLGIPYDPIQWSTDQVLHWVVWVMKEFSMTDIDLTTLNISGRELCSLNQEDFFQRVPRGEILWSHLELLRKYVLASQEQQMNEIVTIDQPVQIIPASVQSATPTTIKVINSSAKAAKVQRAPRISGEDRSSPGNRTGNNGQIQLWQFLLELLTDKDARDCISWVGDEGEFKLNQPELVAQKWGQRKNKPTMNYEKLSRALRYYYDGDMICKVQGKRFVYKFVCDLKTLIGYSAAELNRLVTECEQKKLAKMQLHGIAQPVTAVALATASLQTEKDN", "summary_of_the_method": "as §1"}, "[4]": {"target": "T4, ERG (Homo sapiens, UniProt P11308 1-479)", "T4 sequence": "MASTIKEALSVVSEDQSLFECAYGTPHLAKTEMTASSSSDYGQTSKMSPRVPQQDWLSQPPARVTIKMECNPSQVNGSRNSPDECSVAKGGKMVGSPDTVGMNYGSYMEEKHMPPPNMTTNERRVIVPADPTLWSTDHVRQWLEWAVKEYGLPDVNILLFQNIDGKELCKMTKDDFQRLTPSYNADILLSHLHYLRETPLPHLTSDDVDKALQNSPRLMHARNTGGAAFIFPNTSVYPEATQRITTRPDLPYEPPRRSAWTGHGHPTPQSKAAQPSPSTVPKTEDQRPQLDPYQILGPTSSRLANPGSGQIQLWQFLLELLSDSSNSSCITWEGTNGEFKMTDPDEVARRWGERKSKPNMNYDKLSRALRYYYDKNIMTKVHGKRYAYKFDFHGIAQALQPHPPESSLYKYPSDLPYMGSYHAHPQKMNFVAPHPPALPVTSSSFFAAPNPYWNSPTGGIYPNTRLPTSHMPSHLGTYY", "summary_of_the_method": "as §1"}, "[5]": {"target": "ELF1 (Homo sapiens, UniProt P32519 1-619)", "sequence (P32519 whole entry)": "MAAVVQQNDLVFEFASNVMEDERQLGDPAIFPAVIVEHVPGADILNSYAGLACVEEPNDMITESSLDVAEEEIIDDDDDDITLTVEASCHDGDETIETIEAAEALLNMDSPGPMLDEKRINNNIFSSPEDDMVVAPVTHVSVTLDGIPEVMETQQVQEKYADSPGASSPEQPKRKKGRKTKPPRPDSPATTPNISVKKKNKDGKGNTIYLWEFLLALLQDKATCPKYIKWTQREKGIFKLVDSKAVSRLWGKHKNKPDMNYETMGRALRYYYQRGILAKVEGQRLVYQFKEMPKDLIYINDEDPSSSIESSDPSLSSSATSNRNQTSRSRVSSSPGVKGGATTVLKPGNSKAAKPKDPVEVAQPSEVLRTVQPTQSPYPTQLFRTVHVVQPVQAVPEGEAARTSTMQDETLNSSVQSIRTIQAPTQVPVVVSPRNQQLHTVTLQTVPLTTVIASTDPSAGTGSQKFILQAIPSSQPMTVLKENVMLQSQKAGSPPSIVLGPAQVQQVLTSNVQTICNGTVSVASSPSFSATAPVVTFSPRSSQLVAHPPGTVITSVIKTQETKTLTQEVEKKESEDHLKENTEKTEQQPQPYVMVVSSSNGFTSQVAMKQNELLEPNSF", "summary_of_the_method": "as §1"}, "[6]": {"target": "T5, EHF (Homo sapiens, UniProt Q9NZC4 1-300)", "T5 sequence": "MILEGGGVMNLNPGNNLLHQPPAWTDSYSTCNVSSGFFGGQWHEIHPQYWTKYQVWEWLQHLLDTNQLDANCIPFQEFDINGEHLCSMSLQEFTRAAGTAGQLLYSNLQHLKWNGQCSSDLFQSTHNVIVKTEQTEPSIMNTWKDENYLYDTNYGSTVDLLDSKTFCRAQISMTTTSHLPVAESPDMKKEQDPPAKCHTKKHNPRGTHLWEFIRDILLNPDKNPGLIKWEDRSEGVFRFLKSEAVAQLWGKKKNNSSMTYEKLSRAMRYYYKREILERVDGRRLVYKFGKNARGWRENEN", "summary_of_the_method": "as §1"}, "[7]": {"target": "SPI1 (Homo sapiens, UniProt P17947 1-270)", "summary_of_the_method": "as §1"}, "[8]": {"target": "SPIB (Homo sapiens, UniProt Q01892 1-262)", "sequence (Q01892 whole entry)": "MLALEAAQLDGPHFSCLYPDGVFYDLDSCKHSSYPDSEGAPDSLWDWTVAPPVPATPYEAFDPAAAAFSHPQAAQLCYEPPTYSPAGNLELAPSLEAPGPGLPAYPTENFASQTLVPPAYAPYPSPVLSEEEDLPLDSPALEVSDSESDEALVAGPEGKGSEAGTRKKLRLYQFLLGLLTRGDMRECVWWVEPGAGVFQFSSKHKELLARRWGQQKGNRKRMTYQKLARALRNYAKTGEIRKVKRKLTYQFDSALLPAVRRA", "summary_of_the_method": "as §1"}, "[9]": {"target": "T6, ELK3 (Homo sapiens, UniProt P41970 1-407)", "T6 sequence": "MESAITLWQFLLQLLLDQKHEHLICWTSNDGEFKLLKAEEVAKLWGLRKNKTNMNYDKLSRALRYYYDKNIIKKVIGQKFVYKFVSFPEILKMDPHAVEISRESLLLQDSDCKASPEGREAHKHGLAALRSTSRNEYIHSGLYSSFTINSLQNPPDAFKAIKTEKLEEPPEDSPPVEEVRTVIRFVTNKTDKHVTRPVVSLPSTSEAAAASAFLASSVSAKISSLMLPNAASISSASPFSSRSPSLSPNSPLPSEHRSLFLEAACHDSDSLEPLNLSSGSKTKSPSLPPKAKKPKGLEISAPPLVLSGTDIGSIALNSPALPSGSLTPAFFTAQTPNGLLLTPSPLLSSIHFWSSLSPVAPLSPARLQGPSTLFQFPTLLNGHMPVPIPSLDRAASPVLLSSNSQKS", "summary_of_the_method": "as §1"}}, "data": [{"sequence": "CTTGGT", "values": [{"measurement": "binding signal", "setting": "[1]", "result": "1.63 fold enrichment (6-mer frequency, TF over GST control)"}, {"measurement": "binding signal", "setting": "[2]", "result": "1.44 fold enrichment (6-mer frequency, TF over GST control)"}, {"measurement": "binding signal", "setting": "[3]", "result": "1.55 fold enrichment (6-mer frequency, TF over GST control)"}, {"measurement": "binding signal", "setting": "[4]", "result": "1.42 fold enrichment (6-mer frequency, TF over GST control)"}, {"measurement": "binding signal", "setting": "[5]", "result": "1.46 fold enrichment (6-mer frequency, TF over GST control)"}, {"measurement": "binding signal", "setting": "[6]", "result": "1.53 fold enrichment (6-mer frequency, TF over GST control)"}, {"measurement": "binding signal", "setting": "[7]", "result": "1.4 fold enrichment (6-mer frequency, TF over GST control)"}, {"measurement": "binding signal", "setting": "[8]", "result": "1.57 fold enrichment (6-mer frequency, TF over GST control)"}, {"measurement": "binding signal", "setting": "[9]", "result": "1.66 fold enrichment (6-mer frequency, TF over GST control)"}]}]}
